Here are results for 13 compounds from PubChem BioAssay (NCI).

Compounds without any hit were thinned out: in the full panel of roughly 83,000, 20% have a hit.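 Single-concentration screen, 48 h exposure, 96-well plates. Endpoint: percent growth. Below 10 = active.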 Values without a mark were called inactive. Activity calls are given as the source filed them.

Among the test systems are HCT-15 colon; HT29 colon; SNB-75 CNS; SNB-19 CNS; U251 CNS; PC-3 prostate; SK-MEL-5 melanoma; UACC-62 melanoma; LOX IMVI melanoma; SK-MEL-28 melanoma.
Holding throughout (test): NCI-60 one-dose screen, 48 h (100 = growth as untreated, 0 = no growth, -100 = all killed)
Holding throughout (details): 10 µM unless noted

`CCC1(C(C)C)C(=O)NC(=S)NC1=O`: the growth in the assay with HCT-15 colon was 97.6%; in the assay with HT29 colon, 112%; in the assay with SNB-75 CNS it was 95.5%; with SNB-19 CNS, 108%; in the assay with U251 CNS, 95.9%; in the assay on PC-3 prostate, 95.6%. Besides, the growth in the assay with SK-MEL-5 melanoma is 98.8%; in the assay on UACC-62 melanoma, 103%; with LOX IMVI melanoma, 102%; in the assay on SK-MEL-28 melanoma, 109%.

Consider `c1ccc(CSC(c2ccccc2)c2ccccc2)cc1`, for which the growth with HCT-15 colon was 106%; in the assay on HT29 colon, 84.1%; with SNB-75 CNS it was 119%; in the assay on SNB-19 CNS it was 104%; in the assay on U251 CNS it was 102%; in the assay with PC-3 prostate, 104%. For the same compound, the growth with SK-MEL-5 melanoma is 112%; with UACC-62 melanoma it was 103%; with LOX IMVI melanoma, 100%; in the assay with SK-MEL-28 melanoma, 143%.

Turning to `COc1ccc2nc(NC(=O)COc3cc(/C=C\c4cc(OC)c(OC)c(OC)c4)ccc3OC)sc2c1`, the growth in the assay with HCT-15 colon was 15.5%; in the assay with HT29 colon, 10.3%; in the assay on SNB-75 CNS, -5.27% (active); in the assay on SNB-19 CNS, 31.5%; with U251 CNS it was 20.4%; in the assay on PC-3 prostate, 30.4%. Moreover, the growth in the assay with SK-MEL-5 melanoma is 10.8%; with UACC-62 melanoma, 33.8%; in the assay on LOX IMVI melanoma it was 8.81% (active); in the assay with SK-MEL-28 melanoma, 43.5%.

As for `CC[C@H](C)[C@H](NC(=O)[C@H]1CCCCN1C)C(=O)N(C)[C@H](CCc1nc(C(=O)N[C@@H](Cc2ccccc2)C[C@H](C)C(=O)OC)cs1)C(C)C`, the growth with HCT-15 colon is 12.3%; with HT29 colon, -3.3% (active); in the assay with SNB-75 CNS, 56.3%; with SNB-19 CNS, 35.2%; with U251 CNS, 10.2%; in the assay on PC-3 prostate, 24.3%. Also, the growth was -22.1% (active) with SK-MEL-5 melanoma, 41.5% in the assay on UACC-62 melanoma, 24% in the assay on LOX IMVI melanoma and 65.6% in the assay on SK-MEL-28 melanoma.

In the case of `O=Cc1cn(Cc2ccc(Cl)cc2)c2ccccc12`, the growth was 89.7% with HCT-15 colon; 106% with HT29 colon; 86.7% with SNB-75 CNS; 89.7% in the assay with SNB-19 CNS; 75.5% in the assay with U251 CNS; 82.3% with PC-3 prostate. The growth in the assay with SK-MEL-5 melanoma was 94.4%; with UACC-62 melanoma, -0.449% (active); in the assay on LOX IMVI melanoma, 88.2%; with SK-MEL-28 melanoma, 96.4%.

Turning to `CCCC[C@H](NC(=O)[C@H]1CCCN1C)C(=O)N(C)[C@H](C[C@@H](OC(C)=O)c1nc(C(=O)N[C@@H](Cc2ccccc2)C[C@H](C)C(=O)OCC)cs1)C(C)C`, the growth in the assay on HCT-15 colon was 19.1%; with HT29 colon, 1.99% (active); with SNB-75 CNS, 51.5%; in the assay on SNB-19 CNS, 38.4%; in the assay on U251 CNS, 8.61% (active); in the assay on PC-3 prostate, 13%. For the same compound, the growth is -25.1% (active) in the assay with SK-MEL-5 melanoma, 43.4% in the assay with UACC-62 melanoma, 20.8% in the assay with LOX IMVI melanoma and 71.3% in the assay on SK-MEL-28 melanoma.

`Oc1ccc2c3c1OC1[C@@H](O)CC[C@@]4(O)[C@@H](C2)N(CC2CCC2)CC[C@]314` (stereo not given in full): the growth in the assay on HCT-15 colon was 99.2%; with HT29 colon, 98%; in the assay on SNB-75 CNS, 97.9%; in the assay with SNB-19 CNS, 109%; in the assay on U251 CNS, 96.8%; in the assay on PC-3 prostate, 94.1%. In addition, the growth in the assay on SK-MEL-5 melanoma is 92.5%; in the assay on UACC-62 melanoma, 108%; in the assay on LOX IMVI melanoma it was 97.3%; with SK-MEL-28 melanoma it was 106%.

As for `CC[C@H](C)[C@H](NC(=O)c1cccn1C)C(=O)N(C)[C@H](C[C@@H](OC(C)=O)c1nc(C(=O)N[C@@H](Cc2ccccc2)C[C@H](C)C(=O)OC)cs1)C(C)C`, the growth was 12% in the assay on HCT-15 colon; -18.1% (active) in the assay with HT29 colon; 33.4% in the assay with SNB-75 CNS; 35.4% in the assay on SNB-19 CNS; 12.3% with U251 CNS; 21.2% in the assay with PC-3 prostate. The growth was -29.1% (active) in the assay with SK-MEL-5 melanoma, 40.4% in the assay on UACC-62 melanoma, 15.2% in the assay on LOX IMVI melanoma and 68.8% in the assay with SK-MEL-28 melanoma.

As to `O=C(CCCCCNC1=CC(=O)c2ccccc2C1=O)NCCC[Te]c1ccccc1`, the growth was -20.1% (active) in the assay on HCT-15 colon; -47.5% (active) in the assay with HT29 colon; -26% (active) in the assay on SNB-75 CNS; 5.42% (active) in the assay with SNB-19 CNS; -8.56% (active) in the assay on U251 CNS; -0.995% (active) in the assay with PC-3 prostate. Also, the growth in the assay on SK-MEL-5 melanoma was -92.9% (active); with UACC-62 melanoma, -27.7% (active); in the assay with LOX IMVI melanoma it was -22.1% (active); with SK-MEL-28 melanoma, -42% (active).

Regarding `O=C(CN1CCN(C(=O)c2ccco2)CC1)Nc1ccc(Cl)cc1C(=O)c1ccccc1Cl`, the growth was 81.9% in the assay on HCT-15 colon; 89.4% in the assay with HT29 colon; 67.8% in the assay with SNB-75 CNS; 99.2% with SNB-19 CNS; 91.3% in the assay on U251 CNS; 73.9% with PC-3 prostate. For the same compound, the growth is 51.1% in the assay on SK-MEL-5 melanoma, 58.5% in the assay with UACC-62 melanoma, 79.9% in the assay on LOX IMVI melanoma and 110% in the assay with SK-MEL-28 melanoma.

In the case of `COC(=O)[C@@H](C)C[C@H](Cc1ccccc1)NC(=O)c1nc([C@@H](C[C@H](C(C)C)N(C)C(=O)[C@@H](NC(=O)[C@H]2CCCCN2C)C(C)C)OC(C)=O)sc1C(C)C`, the growth was 5.69% (active) in the assay on HCT-15 colon; 1.52% (active) in the assay with HT29 colon; -0.49% (active) in the assay on SNB-75 CNS; 27.7% in the assay with SNB-19 CNS; 6.19% (active) with U251 CNS; 21.2% in the assay with PC-3 prostate. Also, the growth with SK-MEL-5 melanoma was -57.3% (active); with UACC-62 melanoma, 29.4%; with LOX IMVI melanoma, 9.2% (active); in the assay on SK-MEL-28 melanoma, 49.1%.

Regarding `CCOC(=O)[C@@H](C)C[C@H](Cc1ccccc1)NC(=O)c1csc([C@@H](C[C@H](C(C)C)N(C)C(=O)[C@H](CC)NC(=O)[C@H]2CCCCN2C)OC(C)=O)n1`, the growth is 9.87% (active) in the assay with HCT-15 colon; 4.72% (active) with HT29 colon; 25.4% with SNB-75 CNS; 19.7% with SNB-19 CNS; 11.7% in the assay with U251 CNS; 23.8% in the assay on PC-3 prostate. For the same compound, the growth is -52.9% (active) with SK-MEL-5 melanoma, 30.9% in the assay on UACC-62 melanoma, 9.39% (active) with LOX IMVI melanoma and 61.8% with SK-MEL-28 melanoma.

Take `O=[As](O)(O)c1ccccc1[As](=O)(O)O`: the growth with HCT-15 colon was 91.1%; with HT29 colon it was 109%; with SNB-75 CNS it was 116%; in the assay on SNB-19 CNS, 109%; in the assay on U251 CNS, 93.6%; in the assay with PC-3 prostate, 93.3%. In addition, the growth in the assay on SK-MEL-5 melanoma is 107%; in the assay on UACC-62 melanoma, 98.5%; in the assay with LOX IMVI melanoma it was 87.6%; with SK-MEL-28 melanoma, 117%.
